Assay outcomes: PubChem, The Scripps Research Institute Molecular Screening Center
A selection: hits, their analogues and other compounds. The true share with any hit is near 2.3%.
CHRM1 agonist = human M1 muscarinic receptor agonists, primary screen, Fluo-8 calcium fluorescence, CHO-K1 cells, HTS; CHO-K1 hM1, agonist mode; 0% DMSO, 100% acetylcholine EC100; activation, % at 3 µM; 360,000 tested, 0.33% active;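 active = activation above the run's mean compound activation plus 3 SD, cut at about 16% in these data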;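 also: peak over basal fluorescence ratio within a 140 s kinetic read after compound addition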
Target sequence (P11229 whole entry, looked up): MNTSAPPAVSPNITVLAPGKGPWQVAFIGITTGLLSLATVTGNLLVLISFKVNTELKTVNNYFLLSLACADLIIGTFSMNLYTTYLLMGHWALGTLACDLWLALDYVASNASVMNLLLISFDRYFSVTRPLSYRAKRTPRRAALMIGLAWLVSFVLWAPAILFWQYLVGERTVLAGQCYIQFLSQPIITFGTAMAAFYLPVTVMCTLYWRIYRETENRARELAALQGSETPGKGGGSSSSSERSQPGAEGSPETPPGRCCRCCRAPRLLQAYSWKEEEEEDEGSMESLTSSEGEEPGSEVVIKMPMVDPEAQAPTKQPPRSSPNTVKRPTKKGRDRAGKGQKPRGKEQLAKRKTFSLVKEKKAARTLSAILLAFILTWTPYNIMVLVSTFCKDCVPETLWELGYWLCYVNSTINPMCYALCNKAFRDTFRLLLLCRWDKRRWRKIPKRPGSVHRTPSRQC
M1 antag = human M1 muscarinic receptor antagonists, primary screen, CHO-K1 cells, Fluo-8 calcium fluorescence, 1536-well; Muscarinic acetylcholine receptor M1 (Homo sapiens), P11229; CHO-K1 hM1, ACh EC80 antagonist; inhibition, % at 3 µM; 360,000 tested, 1.3% active; AID 588852, 2011;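 active = percent inhibition above its own plate's cutoff, namely the mean of that plate's compound wells plus 3 SD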;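 also: peak over basal fluorescence ratio during 140 s after agonist addition; 0% = ACh EC80 plus DMSO and 100% = DMSO alone without agonist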
M1 ag parental = counter-screen for M1 agonists: effect in parental CHO-K1 cells; activation, % at 3 µM; Fluo-8 calcium fluorescence; scaled to maximal ATP response, vehicle zero; 360,000 tested, 0.48% active; in the data active = activation above about 15%;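 also: untransfected CHO-K1 host cells lacking M1 receptor as counterscreen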
CHO-K1 Ca antag = nonselective inhibitor or artifact in parental CHO-K1 cells; ATP-induced calcium, Fluo-8 fluorescence; inhibition, % at 3 µM; 360,000 tested, 0.6% active;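 active = inhibition above a per-plate cutoff, the plate's mean sample inhibition plus 3 SD, cut at about 24% in these data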;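 also: 0% = DMSO plus EC80 ATP and 100% = DMSO alone without ATP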
CHO-K1 Ca PAM = nonselective calcium activators in parental CHO-K1 cells, primary screen, counter-screen for M1 PAM project, cell-based, Fluo-8 calcium fluorescence, full deck, 1536-well. ATP EC20; 0% at ATP EC20, 100% at ATP max. activation, % at 3 µM. 360,000 tested, 0.02% active. AID 602247, 2012;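 active = activation above the run cutoff, the mean activation of all test compounds plus 3 SD, cut at about 40% in these data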;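 also: peak over basal fluorescence ratio in a 140 s read after ATP addition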
CHRM1 PAM = human M1 muscarinic receptor positive allosteric modulators, primary screen, CHO-K1 cells, Fluo-8 calcium fluorescence, 1536-well | Muscarinic acetylcholine receptor M1 (Homo sapiens), P11229 | CHO-K1 hM1, ACh EC20; 0% = ACh EC20, 100% = maximal ACh | activation, % at 3 µM | 360,000 tested, 0.088% active; in the data active = activation above about 19%, passing the limit was not always enough
* = called active by the depositor.

SMILES	CHRM1 agonist	M1 antag	M1 ag parental	CHO-K1 Ca antag	CHO-K1 Ca PAM	CHRM1 PAM
Cc1ccc(-c2csc(N/N=C/c3ccco3)n2)cc1	-4.4	-1.2	0.2	-11.0	21.2	0.0
COCCN(C(=O)c1ccco1)C(C(=O)NC1CCCC1)c1cccs1 (centres undefined)	-2.7	-1.9	-0.1	24.7*	-6.3	2.6
NS(=O)(=O)c1ccc(NC(=S)N2CCN(Cc3ccc(Cl)c(Cl)c3)CC2)cc1	-12.9	5.5	19.0*	2.3	19.0	3.2
COc1ccc(/C=C(\C#N)C(=O)NCc2cccnc2)cc1OC	-6.7	-4.5	0.1	6.9	12.3	7.0
CNC(=O)COC(=O)c1ccccc1Oc1ccccc1	-2.8	5.4	0.1	28.7*	-7.2	-2.0
CCN(C(=O)C1CCN(S(=O)(=O)c2ccc3c(c2)oc(=O)n3C)CC1)c1cccc(C)c1	0.2	-6.4	-0.1	-5.4	3.7	5.6
CC(=O)c1ccccc1Oc1cc(NN2CCCCC2)c([N+](=O)[O-])cc1[N+](=O)[O-]	-11.1	36.3*	-0.3	-8.6	12.2	-34.7
O=[N+]([O-])c1cccc(-c2ccn[nH]2)c1	-2.1	-1.9	1.0	-6.4	2.2	30.6*
CC1=C/C(=N\OS(=O)(=O)c2ccccc2)C(C)=CC1=O	9.7	32.0*	11.8	36.5*	1.6	-11.0
CCN(CC)CC#CC(O)(c1ccccc1)c1ccccc1	-15.7	99.4*	3.7	-22.7	17.5	-37.8
Cc1ccc(C(=O)NCC(C)(C)O)cc1	-2.2	15.5	0.0	26.3*	-7.9	-3.4
CN(CC(=O)Nc1ccc(F)cc1)C(=O)CSc1ccc2c(c1)OCCO2	-2.2	-3.3	0.4	-6.8	8.5	5.0
COC(=O)CSc1nc(-c2cccs2)ccc1C#N	-7.9	46.9*	1.6	-6.8	19.5	-17.7
CC(C)Cc1nc(NCCN2CCOCC2)c(C#N)c2c1COC(C)(C)C2	-5.8	-3.3	-0.2	-4.3	-0.4	-1.1
C[C@H](CO)N1C[C@H](C)[C@@H](CN(C)C(=O)Nc2ccccc2)Oc2c(NS(=O)(=O)c3ccc(F)cc3)cccc2C1=O	-2.1	-22.4	0.2	-14.5	7.5	26.4*
CC(=O)c1ccc(NC(=O)CN2C(=O)/C(=C/C=C/c3ccccc3)SC2=S)cc1	-3.6	-7.6	0.9	-8.1	18.8	5.8
Cc1ccc(C)c(NC(=O)Nc2ccc3c(c2)OCO3)c1	-3.8	-16.2	-0.1	29.2*	-15.3	12.2
O=S(=O)(Nc1ccon1)c1ccc(F)c(F)c1	-1.3	-8.0	0.4	-5.8	-0.8	2.2
C/C(=N\NC(=O)c1c(Cl)c(C)nn1C)c1ccc(NC(=O)c2ccncc2)cc1	-5.6	-2.2	0.5	9.5	7.0	2.8
CC(C)(CN1CCCN(CC(C)(C)C(=O)O)C1=O)C(=O)O	-1.1	-4.5	0.2	-6.5	4.1	0.5
O=C(Nc1nc2ccc(F)cc2s1)C1CCCO1 (centres undefined)	-1.8	16.2	0.7	3.9	-6.2	-7.2
CCOC(=O)Cn1c(=O)oc2cc(S(=O)(=O)NCCc3ccc(C)cc3)ccc21	4.4	-10.2	4.0	-4.7	10.7	2.9
O=C(c1cc2ccccc2cc1OCC(O)CN1CCCCC1)N1CCCCC1 (centres undefined)	-11.9	32.8*	0.5	-1.3	-4.7	-18.6
CCOc1ccc(C(=O)Nc2cc(-c3nc4ccccc4[nH]3)ccc2Cl)cc1[N+](=O)[O-]	1.4	36.9*	6.9	25.8*	-4.7	-13.2
O=[N+]([O-])c1ccc(COc2ccc(CNc3ccccc3)cc2)cc1	-10.4	26.0*	9.5	-3.3	14.2	-22.9
SMILES	CHRM1 agonist	M1 antag	M1 ag parental	CHO-K1 Ca antag	CHO-K1 Ca PAM	CHRM1 PAM
CCCc1nnc(NC(=O)CCC(=O)N2CCN(Cc3ccc(OC)c(F)c3)CC2)s1	-4.5	49.2*	3.1	-15.0	-7.9	-20.7
CC/C(=N\NC(=O)Nc1ccccc1)c1ccccc1	-1.8	8.6	0.6	33.6*	1.9	2.8
O=C(NCC(c1cccs1)N1CCOCC1)c1ccccc1NS(=O)(=O)c1ccc(Cl)c([N+](=O)[O-])c1 (centres undefined)	-2.5	21.4	15.6*	22.2	-7.2	-19.6
O=C(CN1C(=O)NC2(CCCC2)C1=O)NNC(=O)c1ccc(Br)cc1	1.8	-21.7	0.1	-1.4	2.6	29.7*
CCCCC[C@H](O)/C=C/[C@H]1CCC(=O)[C@@H]1CCCCCCC(=O)N1CCCCC1CO (some centres undefined)	-1.3	28.3	15.8*	53.5*	5.3	-11.2
O=C(COC(=O)c1cccnc1)Nc1ccc2c(c1)OCO2	-1.7	-13.9	0.3	-23.1	19.7	8.9
O=C(CN(C(=O)c1csnn1)c1ccc(Br)cc1)NC1CCCCC1	1.2	3.8	-0.3	0.1	-2.4	7.1
O=C(Nc1ccccc1C(=O)N1CCCC1)c1ccccc1	16.1*	16.1	0.3	15.3	-14.3	5.1
CS(=O)(=O)N(CC(=O)NCCC1=CCCCC1)C1CCCCC1	-1.2	-4.1	0.2	-3.7	6.6	4.1
CC(=O)Oc1ccc(N2C(=O)C3C4C=CC(CC4)C3C2=O)cc1[N+](=O)[O-] (centres undefined)	-4.3	-10.9	0.8	-19.4	29.6	10.1
CC(C)(C(N)=O)c1ccccc1	-3.4	6.0	1.9	-13.5	8.1	2.3
CN(C)CCOc1cccc(Cl)c1	-7.7	-4.7	19.3*	-5.1	26.1	6.2
c1cc2c(cc1C1CCCN1)OCCCO2 (centres undefined)	-2.6	28.1*	0.0	-4.5	12.9	-10.7
COc1cccc(-c2cnc3c(NC(C)=O)cc(-c4ccc(C(=O)N5CCOCC5)cc4)cn23)c1	-7.0	-5.3	0.2	6.2	1.9	2.6
CC(=O)c1ccc(NC(=O)CN2C(=O)COc3ccc(S(=O)(=O)N4CCCC4)cc32)cc1	-7.7	-1.5	-0.1	-12.7	-12.6	-4.4
CCN(CC)c1ccc(N)cc1	-3.6	15.9	4.3	8.2	-11.6	-10.9
c1ccc(N2CC3COc4ccccc4C3=N2)cc1 (centres undefined)	-5.2	-16.3	-0.2	-12.7	14.8	5.2
O=C(c1coc2ccccc2c1=O)N1CCN(c2cccc(C(F)(F)F)c2)CC1	-10.6	53.9*	0.8	-17.0	2.9	-34.0
COC(=O)c1cc(C(=O)OCC(=O)NC(=O)c2ccccc2)cc([N+](=O)[O-])c1	-2.3	27.6*	0.1	4.8	3.9	1.7
